Test [1] in a line: NCI Yeast Anticancer Drug Screen. Data for the rad50 strain (AID 155).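 Note: 0% = growth of vehicle-only cultures of the same strain.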 The note with it: S. cerevisiae rad50 strain growth inhibition, stronger effect = higher value. A digest of the protocol:
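Compounds were tested on a yeast strain with an engineered DNA damage repair alteration; the reported value is growth inhibition normalised to vehicle treatment.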

Test [2] can be described thus: NCI Yeast Anticancer Drug Screen. Data for the mec2-1 strain (AID 157). The note with it: S. cerevisiae mec2-1 strain, stronger effect = higher value. In outline: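 Test agents were screened against the mec2-1 yeast strain, with defined DNA repair or cell cycle alteration. Growth was scored as inhibition against vehicle-only controls.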
The nature of test [3]: NCI Yeast Anticancer Drug Screen. Data for the sgs1 mgt1 strain (AID 161).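 Note: 0% = growth of cultures given vehicle only.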 The note with it: S. cerevisiae sgs1 mgt1 strain, stronger effect = higher value. A digest of the protocol:
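Test agents were incubated with a DNA-repair-mutant yeast strain. Growth was then read and compared against vehicle-treated controls.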

A short description of test [4]: NCI Yeast Anticancer Drug Screen. Data for the cln2 rad14 strain (AID 165).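 Note: 0% = growth equal to vehicle treated cultures.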 To be noted: S. cerevisiae cln2 rad14 strain, stronger effect = higher value. A digest of the protocol:
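Growth of compound-exposed yeast (cln2 rad14 genotype) measured and expressed as inhibition relative to vehicle.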

Test [5] can be described thus: NCI Yeast Anticancer Drug Screen. Data for the bub3 strain (AID 167). The note with it: S. cerevisiae bub3 mutant strain, stronger effect = higher value. In outline: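 Growth of a checkpoint-deficient yeast mutant is measured after compound exposure. Values represent inhibition relative to vehicle.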
Test [6] in a line: NCI Yeast Anticancer Drug Screen. Data for the mlh1 rad18 strain (AID 175). The note with it: S. cerevisiae mlh1 rad18 strain growth inhibition, stronger effect = higher value. A digest of the protocol:
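In this whole-cell yeast screen, a strain with altered DNA damage repair is challenged with compound, and its growth is measured against matched vehicle-treated controls.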

Where [7] appears, read: at 5.0 µM (retest, dose inferred, filed as 0.5).
Setting [8] is: at 50.0 µM (retest, dose inferred, filed as 5.0).

From PubChem BioAssay (NCI) come the findings set out here.

About 79,000 compounds went through this panel and 15% of them were active in at least one assay; those are over-represented in the sample as a whole. Values without a mark were called inactive. Active and inactive are the calls of the source. Cut-off read from the data, not from the text of the source: active = growth inhibition above about 70%; inactive = the rest.

In the case of `CC(=O)O[C@@H]1CO[C@H]2O[C@H]3[C@@H](C(C=O)=C[C@H](O)[C@@H]4C5=C(C(C)C)CC[C@]5(C)CC[C@@]34C)[C@@]2(O)C1=O`, the growth inhibition in test [1] (setting [7]) is 99% (active); in test [1] (setting [8]), 99% (active); in test [1] (at 50.0 µM), 92.1% (active); in test [2] (setting [7]), 99% (active); in test [2] (setting [8]), 100% (active); in test [2] (at 50.0 µM), 92.8% (active). The growth inhibition in test [3] (setting [7]) is 97% (active); in test [3] (setting [8]) it was 100% (active); in test [3] (at 50.0 µM), 92.7% (active); in test [4] (setting [7]) it was 94% (active); in test [4] (setting [8]), 98% (active); in test [4] (at 50.0 µM), 91% (active). For the same compound, the growth inhibition was 97% (active) in test [5] (setting [7]); 99% (active) in test [5] (setting [8]); 91.3% (active) in test [5] (at 50.0 µM); 98% (active) in test [6] (setting [7]); 99% (active) in test [6] (setting [8]); 91.7% (active) in test [6] (at 50.0 µM).

Turning to `CCc1cc(CC)c(-c2ccco2)c(COC(=O)NC)c1`, the growth inhibition is -1% in test [1] (setting [7]); 68% in test [1] (setting [8]); 95.4% (active) in test [1] (at 50.0 µM); -3% in test [2] (setting [7]); 64% in test [2] (setting [8]); 94.2% (active) in test [2] (at 50.0 µM). For the same compound, the growth inhibition is -4% in test [3] (setting [7]); 78% (active) in test [3] (setting [8]); 94.3% (active) in test [3] (at 50.0 µM); -7% in test [4] (setting [7]); 25% in test [4] (setting [8]); 77.4% (active) in test [4] (at 50.0 µM). Besides, the growth inhibition in test [5] (setting [7]) was -8%; in test [5] (setting [8]), 72% (active); in test [5] (at 50.0 µM), 96% (active); in test [6] (setting [7]), -1%; in test [6] (setting [8]) it was 86% (active); in test [6] (at 50.0 µM), 96.3% (active).

As for `CCCCCCOC(=O)Nc1ccc(S(=O)(=O)N2CCCCC2)cc1`, the growth inhibition is -7% in test [1] (setting [7]); 47% in test [1] (setting [8]); 35.5% in test [1] (at 50.0 µM); -9% in test [2] (setting [7]); 56% in test [2] (setting [8]); 28.1% in test [2] (at 50.0 µM). In addition, the growth inhibition is 7% in test [3] (setting [7]); 66% in test [3] (setting [8]); 50.5% in test [3] (at 50.0 µM); -87% in test [4] (setting [7]); 44% in test [4] (setting [8]); 7.35% in test [4] (at 50.0 µM). Also, the growth inhibition is -10% in test [5] (setting [7]); 41% in test [5] (setting [8]); 73.8% (active) in test [5] (at 50.0 µM); -1% in test [6] (setting [7]); 46% in test [6] (setting [8]); 52.5% in test [6] (at 50.0 µM).

Regarding `COc1ccc(/C=C2\Sc3scc(-c4ccc([N+](=O)[O-])cc4)[n+]3C2=O)cc1OC`, the growth inhibition in test [1] (setting [7]) is 3%; in test [1] (setting [8]), 4%; in test [1] (at 50.0 µM), 39.3%; in test [2] (setting [7]), -6%; in test [2] (setting [8]) it was 20%; in test [2] (at 50.0 µM) it was 55%. Moreover, the growth inhibition was -3% in test [3] (setting [7]); 11% in test [3] (setting [8]); 66% in test [3] (at 50.0 µM); 0% in test [4] (setting [7]); -4% in test [4] (setting [8]); 28.6% in test [4] (at 50.0 µM). The growth inhibition in test [5] (setting [7]) is 9%; in test [5] (setting [8]), 16%; in test [5] (at 50.0 µM) it was 83% (active); in test [6] (setting [7]), 3%; in test [6] (setting [8]), 12%; in test [6] (at 50.0 µM), 65.8%.

For the compound `COc1ccc(Cc2ccc3c(C)cc(Cl)nc3c2)cc1`, the growth inhibition in test [1] (setting [7]) was 1%; in test [1] (setting [8]) it was 74% (active); in test [1] (at 50.0 µM), 77% (active); in test [2] (setting [7]), -8%; in test [2] (setting [8]), 87% (active); in test [2] (at 50.0 µM) it was 67.8%. For the same compound, the growth inhibition in test [3] (setting [7]) was -5%; in test [3] (setting [8]), 96% (active); in test [3] (at 50.0 µM) it was 87% (active); in test [4] (setting [7]) it was 1%; in test [4] (setting [8]), 29%; in test [4] (at 50.0 µM), 31.6%. Further, the growth inhibition was 10% in test [5] (setting [7]); 78% (active) in test [5] (setting [8]); 89% (active) in test [5] (at 50.0 µM); 0% in test [6] (setting [7]); 93% (active) in test [6] (setting [8]); 86.3% (active) in test [6] (at 50.0 µM).

In the case of `Clc1cc[c]([Sn]([O][Sn]([c]2ccc(Cl)cc2)([c]2ccc(Cl)cc2)[c]2ccc(Cl)cc2)([c]2ccc(Cl)cc2)[c]2ccc(Cl)cc2)cc1`, the growth inhibition in test [1] (setting [7]) was 98% (active); in test [1] (setting [8]) it was 95% (active); in test [1] (at 50.0 µM), 97.5% (active); in test [2] (setting [7]) it was 99% (active); in test [2] (setting [8]), 98% (active); in test [2] (at 50.0 µM), 99.3% (active). For the same compound, the growth inhibition in test [3] (setting [7]) is 99% (active); in test [3] (setting [8]) it was 98% (active); in test [3] (at 50.0 µM), 96.6% (active); in test [4] (setting [7]), 99% (active); in test [4] (setting [8]) it was 96% (active); in test [4] (at 50.0 µM), 79.5% (active). The growth inhibition in test [5] (setting [7]) is 98% (active); in test [5] (setting [8]), 97% (active); in test [5] (at 50.0 µM), 88.8% (active); in test [6] (setting [7]), 99% (active); in test [6] (setting [8]), 97% (active); in test [6] (at 50.0 µM), 98.3% (active).

For `Cc1ccccc1NCc1ccccc1Cl`, the growth inhibition in test [1] (setting [7]) is -141%; in test [1] (setting [8]) it was 98% (active); in test [1] (at 50.0 µM) it was 99% (active); in test [2] (setting [7]), -55%; in test [2] (setting [8]) it was 99% (active); in test [2] (at 50.0 µM), 99.5% (active). Also, the growth inhibition in test [3] (setting [7]) is -66%; in test [3] (setting [8]), 99% (active); in test [3] (at 50.0 µM), 98.5% (active); in test [4] (setting [7]), -83%; in test [4] (setting [8]), 99% (active); in test [4] (at 50.0 µM) it was 99% (active). The growth inhibition in test [5] (setting [7]) was -65%; in test [5] (setting [8]) it was 99% (active); in test [5] (at 50.0 µM) it was 99.5% (active); in test [6] (setting [7]), -105%; in test [6] (setting [8]), 98% (active); in test [6] (at 50.0 µM), 96.7% (active).

For `O=C(CC(O)(C(F)(F)Cl)C(F)(F)Cl)CC(O)(C(F)(F)Cl)C(F)(F)Cl`, the growth inhibition was 94% (active) in test [1] (setting [7]); 100% (active) in test [1] (setting [8]); 99.1% (active) in test [1] (at 50.0 µM); 97% (active) in test [2] (setting [7]); 100% (active) in test [2] (setting [8]); 99.5% (active) in test [2] (at 50.0 µM). Also, the growth inhibition is 93% (active) in test [3] (setting [7]); 99% (active) in test [3] (setting [8]); 99.5% (active) in test [3] (at 50.0 µM); 95% (active) in test [4] (setting [7]); 99% (active) in test [4] (setting [8]); 99.3% (active) in test [4] (at 50.0 µM). For the same compound, the growth inhibition in test [5] (setting [7]) is 91% (active); in test [5] (setting [8]), 100% (active); in test [5] (at 50.0 µM), 99.6% (active); in test [6] (setting [7]), 97% (active); in test [6] (setting [8]) it was 100% (active); in test [6] (at 50.0 µM), 99.2% (active).

For the compound `CCN(CC)CCC(=O)NC1c2ccc(Cl)cc2Oc2c(C)cccc21` (configuration not stated), the growth inhibition in test [1] (setting [7]) was -23%; in test [1] (setting [8]), 21%; in test [1] (at 50.0 µM), 54.6%; in test [2] (setting [7]), -1%; in test [2] (setting [8]), -7%; in test [2] (at 50.0 µM), -14.2%. Also, the growth inhibition in test [3] (setting [7]) was 2%; in test [3] (setting [8]), 19%; in test [3] (at 50.0 µM), 40.6%; in test [4] (setting [7]), 18%; in test [4] (setting [8]) it was 51%; in test [4] (at 50.0 µM) it was 15.2%. Besides, the growth inhibition is 3% in test [5] (setting [7]); 7% in test [5] (setting [8]); -30.5% in test [5] (at 50.0 µM); 8% in test [6] (setting [7]); 44% in test [6] (setting [8]); 17.6% in test [6] (at 50.0 µM).
